# Source: PubChem BioAssay (NCI)
# The panel holds about 83,000 compounds, 20% with a hit somewhere; the sample as a whole holds those more often.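 The test compound was applied at a single concentration to cells in 96-well plates for 48 hours, and percent growth was recorded.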 The source made the active and inactive calls. How the source made its calls: active means growth percent below 10; inactive means the rest.
# Test system: SNB-19 CNS
# Assay: NCI-60 one-dose screen, 48 h (100 = growth as untreated, 0 = no growth, -100 = all killed)
# Conditions: 10 µM unless noted
row,SMILES,growth
1,CC(=O)OC[C@]12CC[C@@H](c3cn(Cc4ccc(Cn5cc([C@@H]6CC[C@]7(COC(C)=O)CC[C@]8(C)[C@H](CC[C@@H]9[C@@]%10(C)CC[C@H](OC(C)=O)C(C)(C)[C@@H]%10CC[C@]98C)[C@@H]67)nn5)cc4)nn3)[C@@H]1[C@H]1CC[C@@H]3[C@@]4(C)CC[C@H](OC(C)=O)C(C)(C)[C@@H]4CC[C@@]3(C)[C@]1(C)CC2,96.7% (inactive)
2,Cc1c(Br)cccc1NC(=O)c1sc2nc3c(cc2c1N)CN(Cc1ccccc1)CC3,23% (inactive)
3,COc1cccc(C(=O)OCCn2nc3c4c(cccc42)C(=O)c2ccccc2-3)c1O,38.3% (inactive)

# Test system: U251 CNS
# Assay: as above
# Conditions: 10 µM unless noted
row,SMILES,growth
1,CCc1ccc(OCc2ccccc2C(=O)Nc2ccc3nc(C)cc(N)c3c2)cc1,-90.9% (active)
2,Nc1cccc(C(=O)Nc2ccc3c(O)c(N=Nc4ccc(N=Nc5ccc(S(=O)(=O)O)cc5)cc4)c(S(=O)(=O)O)cc3c2)c1,109% (inactive)
3,COc1cc(NCC(=O)Nc2cc(Nc3cccc(C(F)(F)F)c3)ncn2)c(Cl)c(OC)c1Cl,92.5% (inactive)
4,CC1CCCN(CCCCCOc2ccc3oc4ccccc4c(=O)c3c2)C1 (configuration not stated),62.7% (inactive)
5,CCCn1c(N)c(C(N)=O)sc1=S,97.4% (inactive)
6,CCOC(=O)c1sc(/N=C2\NC(=O)/C(=C/c3ccc(N4CCN(C)CC4)cc3)S2)nc1C,106% (inactive)
7,CN(C)C1=NCCN1,96.9% (inactive)
8,CCOC(=O)c1ccc(Nc2ncnc3ccc(NC(=O)c4ccccc4)cc23)cc1,94.1% (inactive)
9,N#CC1C(c2ccc(Cl)cc2)=Nc2c(c(-c3ccccc3)nn2-c2ccccc2)C12C(=O)Nc1ccc(Cl)cc12 (configuration not stated),18.6% (inactive)
